The record followed here is ChEMBL document CHEMBL3433997, “St. Jude Leishmania screening dataset” (2016).

Holding throughout (format): functional
For assay [1], the target named is Solute carrier family 2, facilitated glucose transporter member 1 (Homo sapiens) (UniProt P11166). Kind of assay: ST_JUDE_LEISH: Cytotoxicity at 2uM final concentration against transgenic Leishmania Mexicana promastigotes LmGLUT1 that are glucose transport deficient and complemented with the human glucose transporter GLUT1. Activity is measured by DNA content using SYBR green in vitro.
Sequence of Solute carrier family 2, facilitated glucose transporter member 1 (Homo sapiens) (P11166 whole entry): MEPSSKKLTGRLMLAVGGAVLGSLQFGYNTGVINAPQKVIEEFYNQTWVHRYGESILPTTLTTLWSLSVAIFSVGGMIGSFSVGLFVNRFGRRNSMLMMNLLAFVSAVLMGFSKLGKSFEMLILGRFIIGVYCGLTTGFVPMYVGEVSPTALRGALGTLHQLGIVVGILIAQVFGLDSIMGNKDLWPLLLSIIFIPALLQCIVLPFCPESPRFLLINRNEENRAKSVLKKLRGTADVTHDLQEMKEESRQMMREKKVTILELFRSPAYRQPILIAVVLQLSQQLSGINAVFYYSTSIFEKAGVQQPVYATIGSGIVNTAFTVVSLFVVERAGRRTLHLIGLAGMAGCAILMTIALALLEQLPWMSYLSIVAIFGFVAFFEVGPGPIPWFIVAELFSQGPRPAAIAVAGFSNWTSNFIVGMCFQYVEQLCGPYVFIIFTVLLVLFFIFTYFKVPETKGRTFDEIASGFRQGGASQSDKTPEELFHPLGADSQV

For assay [2], the target named is Hexose transporter 1 (Plasmodium falciparum) (UniProt O97467). Kind of assay: ST_JUDE_LEISH: Cytotoxicity at 2uM final concentration against transgenic Leishmania Mexicana promastigotes LmPfHT that are glucose transport deficient and complemented with the Plasmodium falciparum hexose transporter. Activity is measured by DNA content using SYBR green in vitro.
The target of assay [3] is Glucose transporter (Leishmania mexicana) (UniProt O61059). In words: ST_JUDE_LEISH: Cytotoxicity at 2uM final concentration against transgenic Leishmania Mexicana promastigotes LmGT2 that are glucose transport deficient and complemented with the L. Mexicana glucose transporter 2. Activity is measured by DNA content using SYBR green in vitro.

The term inhibition denotes the relative decrease from the control value, in per cent. As for `N#Cc1cc(C(=O)Nc2ccccc2)c(N)nc1SCC(=O)NC(c1ccccc1)c1cccs1` (stereo unspecified), the results for the inhibition in assay [1], in assay [2] and in assay [3] were 4.19%, 1.36% and 4.48%, respectively.

`C=CCc1cc(OC)ccc1OCCCOc1c(C)nc(N)nc1N`: the inhibition in assay [1] worked out at 78.2%; in assay [2], 77.6%; in assay [3] it was 65.3%.

Consider `Cc1cc(N[C@@H](Cc2ccccc2)C(=O)Nc2ccccc2)nc(NCCc2ccc(F)cc2)n1`, for which the inhibition in assay [1] was found to be 3.66%; in assay [2], 3.68%; in assay [3] it was 1.86%.

Take `CNCc1cccc(-c2ccc3ccnc(N)c3c2)c1`: the results for the inhibition in assay [1], in assay [2] and in assay [3] were 7.92%, 10.7% and 7.76%, respectively.

For the compound `CCc1cn2c3c(cc(C(=O)N[C@@H](Cc4ccccc4)[C@H](O)CNC(C)(C)CCCC(C)C)cc13)N(C)S(=O)(=O)C2`, the inhibition in assay [1] came to 2.45%; in assay [2], 2.22%; in assay [3] it was 0.85%.

As for `CC(N)(Cc1ccc(O)cc1)c1nnn[nH]1` (stereo unspecified), the inhibition in assay [1] is -0.06%; in assay [2], 1.3%; in assay [3], -0.23%.

For `COc1ccc(CNCc2ccc(-c3ccc(-c4nc5ccccc5[nH]4)cc3)cc2)cc1`, the inhibition is 17.8% in assay [1], 14.9% in assay [2] and 10.5% in assay [3].

Regarding `O=C(NCCN1CCCc2ccccc21)C1CCN(c2nc(-c3ccc(Cl)cc3)no2)CC1`, the results for the inhibition in assay [1], in assay [2] and in assay [3] were 1.63%, 2.11% and -2.23%, respectively.

With `CN1CCCC(CN2CCN(Cc3cccc(-c4cccc(-c5nc6ccccc6[nH]5)c4)c3)CC2)C1` (stereo unspecified), the inhibition in assay [1] is 1.59%; in assay [2], 2.2%; in assay [3] it was -0.86%.

For `COc1cc(Nc2nccn3c(-c4ccsc4)cnc23)cc(OC)c1OC`, the inhibition in assay [1] was 7.63%; in assay [2], 5.81%; in assay [3] it was 4.31%.

Take `O=C(C=Cc1ccc(Cl)c(Cl)c1)NCCCCCN1CCCC(CCCNC(=O)c2ccc3c(c2)OCO3)C1` (stereo unspecified): the inhibition in assay [1] was 2.29%; in assay [2] it was 0.94%; in assay [3] it was -0.94%.

With `CCCCCCN(C(=O)OCc1ccccc1)C1CCN(C(=O)OC(C)(C)C)CC1C(=O)OCC` (stereo unspecified), the inhibition was 7.92% in assay [1], 6.27% in assay [2] and 7.27% in assay [3].

As to `COc1ccc2nc(-c3cccc(C)n3)nc(Nc3ccncc3)c2c1`, the figures for the inhibition in assay [1], in assay [2] and in assay [3] were 11.6%, 1.8% and 2.21%, respectively.

On to `C=CCNC(CCCCC)c1ccc(OCCOc2ccc(C(CCCCC)NCC=C)cc2)cc1` (stereo unspecified), for which the inhibition worked out at 0.79% in assay [1], 11.9% in assay [2] and 3.03% in assay [3].

For `Cc1ccc(CNc2ccc3ncc(-c4cccc(C(=O)NCCN(C)C)c4)n3n2)c(C)c1`, the inhibition in assay [1] came out at 5.82%; in assay [2], 5.31%; in assay [3], 4.49%.

For `O=C(NCCCN1CCOCC1)c1ccc(-c2cccc(NC(=O)c3ccc(Cl)c(Cl)c3)c2)cc1`, the inhibition was 2.04% in assay [1], 1.79% in assay [2] and -0.88% in assay [3].

With `Cc1cc(N(CCN2CCCCC2)CCN2CCCCC2)nc(Nc2ccc(Cl)cc2)n1`, the inhibition was found to be 3.2% in assay [1], 1.3% in assay [2] and 2.83% in assay [3].

Take `Cc1[nH]c(C)c(-c2ccc(-c3cccc(Cl)c3)nc2)c(=O)c1Cl`: the figures for the inhibition in assay [1], in assay [2] and in assay [3] were 0.79%, 2.52% and 1.48%, respectively.

Turning to `COc1cccc(C(=O)NCc2cccs2)c1OCc1ccccc1`, the inhibition in assay [1] worked out at 1.77%; in assay [2], 0.89%; in assay [3], 1.15%.

Take `Fc1cccc(CNc2ncc(-c3ccsc3)c(-c3nccs3)n2)c1`: the inhibition in assay [1] is 1.64%; in assay [2], 1.96%; in assay [3] it was 2%.

For the compound `COc1cc2c(cc1C(F)(F)F)N(C(=O)Nc1cc(Br)cc(-c3cccnc3)c1)CC2`, the inhibition in assay [1] is 8.34%; in assay [2], 6.53%; in assay [3], 6.18%.

Consider `CN(Cc1ccccc1)C1CCCN(c2cc(NC(=O)c3ccc(F)cc3)ccn2)C1` (stereo unspecified), for which the inhibition in assay [1] was -0.91%; in assay [2], -2.04%; in assay [3] it was 0.07%.

Take `CCN(CC)/C(=N/C(=N)NCc1cccc(Cl)c1)NCCCCCCN/C(=N\C(=N)NCc1cccc(Cl)c1)N(CC)CC`: the results for the inhibition in assay [1], in assay [2] and in assay [3] were 4.23%, 4.83% and 2.27%, respectively.

`c1cncc(Oc2ccc(Nc3ccnc4cc(-c5cccc(CNCCN6CCOCC6)c5)ccc34)cc2)c1`: the inhibition is 0.19% in assay [1], -1.57% in assay [2] and 1.1% in assay [3].

Regarding `COc1cc2nc(NCC3CCN(C(=O)c4ccc(-c5ccc(C(=O)N(C)C)cc5C)cc4)CC3)nc(N)c2cc1OC`, the inhibition in assay [1] stood at 10.9%; in assay [2], 9.71%; in assay [3] it was 7.15%.

For the compound `O=C(CSc1nccn1C1CCCC1)Nc1cc(C(F)(F)F)ccc1Cl`, the inhibition in assay [1] amounted to 1.51%; in assay [2], 2.58%; in assay [3] it was 2%.

As to `Cc1cccc2nc(-c3ccc(-c4cccc(CN5CCCC(N)C5)c4)s3)[nH]c12` (stereo unspecified), the inhibition is 12.7% in assay [1], 11.2% in assay [2] and 11.7% in assay [3].

On to `COc1ccc(NC(=O)[C@H](CC(C)C)Nc2cc(C)nc(NCCc3ccc(F)cc3)n2)cc1`, for which the inhibition in assay [1] turned out to be 5.65%; in assay [2], 4.09%; in assay [3], 3.65%.

As for `CCOC(=O)c1nc(-c2cc(Cl)nc(Cl)c2)[nH]c1NC(=S)NCCCN1CCOCC1`, the inhibition in assay [1] stood at 2.49%; in assay [2] it was 1.96%; in assay [3], 0.84%.

For the compound `COc1ccc(-c2nc(NC(=O)CS(=O)(=O)c3ccc(F)cc3)sc2C)cc1`, the values for the inhibition in assay [1], in assay [2] and in assay [3] were 8.03%, 4.52% and 2.47%, respectively.

As for `CCC(c1ccccc1)c1nn2c(-c3cccs3)nnc2s1` (stereo unspecified), the figures for the inhibition in assay [1], in assay [2] and in assay [3] were 2.96%, 3.46% and 0.64%, respectively.

On to `CCOc1cccc(C(=O)Nc2nonc2-c2ccc(OC)c(OC)c2)c1`, for which the inhibition turned out to be 10.3% in assay [1], 9.2% in assay [2] and 7.57% in assay [3].

With `COc1ccc(CN2CCN(Cc3cc(Cl)ccc3O)CC2CCO)c(C)c1C` (stereo unspecified), the inhibition in assay [1] was -1.12%; in assay [2] it was 0.94%; in assay [3], 0.13%.

For `COc1cc(C(=O)NC2CC(C)(C)N(C)C(C)(C)C2)ccc1-c1nc2cc(Cl)c(Cl)cc2[nH]1`, the inhibition was -0.5% in assay [1], 1.21% in assay [2] and 3.3% in assay [3].

With `COc1ccc(Nc2ncc3c(-c4cccc(NC(=O)CC(C)C)c4)c[nH]c3n2)cc1OC`, the inhibition in assay [1] was determined as 7.31%; in assay [2] it was 8.48%; in assay [3], 6.64%.

Regarding `CC(C)CCN1CCC(Oc2ccc(NC(=O)c3ccco3)cc2Cl)CC1`, the inhibition is 7.85% in assay [1], 9.84% in assay [2] and 5.26% in assay [3].

`O=C(Nc1ccc2c(c1)CCN2C1CCN(Cc2ccc(O)cc2)C1)c1ccco1` (stereo unspecified): the inhibition is 0.95% in assay [1], 2.04% in assay [2] and -0.34% in assay [3].
